According to PubChem BioAssay (NCATS):
Results filed as inconclusive are left out. Activity calls are given as the source filed them. The call rests on the fitted dose curve; in most records, active means well fitted curve in the direction sought with a large enough effect; inconclusive means small, poorly fitted or top-dose-only effect, or another doubt; inactive means no such curve, though single readings can be large; an effect the other way counts as inactive or inconclusive.

Columns and labels:
KB-3-1 = assay: Cytotoxic Profiling of Annotated Libraries Using Quantitative High-Throughput Screening (AID 1296008); details: Five cell lines viability, CellTiter-Glo ATP luminescence, 48-72 h; max response: hits give low values; further: nearly all actives have a fitted effect of over 60% in size; on max response: on the % scale 0 is the no-effect control and ±100 the full control effect
In short: (§1)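 Cells exposed to compounds for 48 or 72 hr at 37 degrees Celsius. Viability read as ATP-coupled luminescence with CellTiter-Glo after 10 min at room temperature.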

NIH3T3 [1] = assay: as above; details: Five cell lines viability, CellTiter-Glo ATP luminescence, 48-72 h; max response: hits give low values
In short: as §1

HACAT = assay: qHTS assay to identify novel small-molecules to repurpose for Merkel cell carcinoma treatment (AID 1296009); details: MCC and control cell lines, CellTiter-Glo viability, 72 h; at 44.8 µM (top of the series) unless noted; further: nearly all actives have a fitted effect of over 60% in size
In short: (§2)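 CellTiter-Glo luminescence after 72 hr compound exposure at 37 degree celsius gave cell viability. Libraries NPC and MIPE were run as 8- and 11-point dose responses; RLUs normalized to DMSO (negative) and no-cell (cytotoxicity) controls.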

HEK293T [2] = assay: as above; details: MCC and control cell lines, CellTiter-Glo viability, 72 h; series mostly up to 44.8 µM
In short: as §2

NIH3T3 [3] = assay: as above; details: MCC and control cell lines, CellTiter-Glo viability, 72 h; at 44.8 µM (top of the series) unless noted
In short: as §2

C33A = assay: Primary qHTS to identify gynecologic anti-cancer compounds using libraries of approved drugs and bioactive compounds (AID 1345084); details: Gynecologic cancer cell panel viability, ATPlite luminescence, 48 h; series mostly up to 57.5 µM; further: on the % scale 0 is the no-effect control and ±100 the full control effect; nearly all actives have a fitted effect of over 55% in size
In short: (§3)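 Cytotoxicity screen measuring ATP content by luciferase luminescence. Each compound is applied at five concentrations for 48 h at 37 C with 5% CO2.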

CAOV3 = assay: as above; details: Gynecologic cancer cell panel viability, ATPlite luminescence, 48 h; series mostly up to 57.5 µM
In short: as §3

CASKI = assay: as above; details: Gynecologic cancer cell panel viability, ATPlite luminescence, 48 h; series mostly up to 57.5 µM
In short: as §3

Es-2 = assay: as above; details: Gynecologic cancer cell panel viability, ATPlite luminescence, 48 h; series mostly up to 57.5 µM
In short: as §3

HeLa = assay: as above; details: Gynecologic cancer cell panel viability, ATPlite luminescence, 48 h; series mostly up to 57.5 µM
In short: as §3

Hek293T [4] = assay: as above; details: Gynecologic cancer cell panel viability, ATPlite luminescence, 48 h, control line for the selectivity index; series mostly up to 57.5 µM
In short: as §3

JEG-3 = assay: as above; details: Gynecologic cancer cell panel viability, ATPlite luminescence, 48 h; series mostly up to 57.5 µM
In short: as §3

OV90 = assay: as above; details: Gynecologic cancer cell panel viability, ATPlite luminescence, 48 h; series mostly up to 57.5 µM
In short: as §3

PA-1 = assay: as above; details: Gynecologic cancer cell panel viability, ATPlite luminescence, 48 h; series mostly up to 57.5 µM
In short: as §3

COc1cc(C[C@H]2COC(=O)[C@@H]2Cc2ccc(O)c(OC)c2)ccc1O
inactive: max response (KB-3-1) -4.79% | outcome (NIH3T3 [1]) | outcome (HACAT) | Potency (HEK293T [2]) | outcome (NIH3T3 [3]) | Potency (C33A) | Potency (CAOV3) | Potency (CASKI) | Potency (Es-2) | Potency (HeLa) | Potency (Hek293T [4]) | Potency (JEG-3) | Potency (OV90) | Potency (PA-1)

O=C(O)c1ccc(CCCc2ccc(OCCc3ccc(F)cc3)cc2)o1
inactive: outcome (KB-3-1) | outcome (NIH3T3 [1]) | outcome (HACAT) | Potency (HEK293T [2]) | outcome (NIH3T3 [3]) | Potency (C33A) | Potency (CAOV3) | Potency (CASKI) | Potency (Es-2) | Potency (HeLa) | Potency (Hek293T [4]) | Potency (JEG-3) | Potency (OV90) | Potency (PA-1)

CC1CCC2C(C)(C)C(O)CCC2(C)C12Cc1c(O)cc3c(c1O2)C(N)=NC3 (stereo not drawn)
inactive: outcome (KB-3-1) | outcome (NIH3T3 [1]) | outcome (HACAT) | Potency (HEK293T [2]) | outcome (NIH3T3 [3]) | Potency (C33A) | Potency (CAOV3) | Potency (CASKI) | Potency (Es-2) | Potency (HeLa) | Potency (Hek293T [4]) | Potency (JEG-3) | Potency (OV90) | Potency (PA-1)

CN[C@@H]1[C@@H](O)[C@@H](O[C@@H]2[C@@H](O)[C@H](O[C@H]3O[C@H](CN)[C@@H](O)[C@H](O)[C@H]3O)[C@@H](N)C[C@H]2NC(=O)[C@@H](O)CN)OC[C@]1(C)O
inactive: max response (KB-3-1) -2.9% | outcome (NIH3T3 [1]) | outcome (HACAT) | Potency (HEK293T [2]) | outcome (NIH3T3 [3]) | Potency (C33A) | Potency (CAOV3) | Potency (CASKI) | Potency (Es-2) | Potency (HeLa) | Potency (Hek293T [4]) | Potency (JEG-3) | Potency (OV90) | Potency (PA-1)

O=C(O[C@H]1[C@@H]2C[C@@H]3OC[C@@](O)([C@H]2[C@H](O[C@@H]2O[C@H](CO)[C@@H](O)[C@H](O)[C@H]2O)O3)[C@@H]1O)c1ccccc1
inactive: outcome (KB-3-1) | outcome (NIH3T3 [1]) | outcome (HACAT) inactive [at 17.4 µM] | Potency (HEK293T [2]) | outcome (NIH3T3 [3]) inactive [at 17.4 µM] | Potency (C33A) | Potency (CAOV3) | Potency (CASKI) | Potency (Es-2) | Potency (HeLa) | Potency (Hek293T [4]) | Potency (JEG-3) | Potency (OV90) | Potency (PA-1)

O=C(O)CCc1cccc(O[C@@H]2O[C@H](CO)[C@@H](O)[C@H](O)[C@H]2O)c1O
inactive: outcome (KB-3-1) | outcome (NIH3T3 [1]) | outcome (HACAT) | Potency (HEK293T [2]) | outcome (NIH3T3 [3]) | Potency (C33A) | Potency (CAOV3) | Potency (CASKI) | Potency (Es-2) | Potency (HeLa) | Potency (Hek293T [4]) | Potency (JEG-3) | Potency (OV90) | Potency (PA-1)

CC1OC(OC2C(C)OC(OC3C(OC(=O)/C=C/c4ccc(O)cc4)C(CO)OC(OC4(COC(=O)/C=C/c5ccc(O)cc5)OC(CO)C(O)C4O)C3OC3OCC(O)(CO)C3O)C(O)C2O)C(O)C(O)C1O (stereo not drawn)
inactive: max response (KB-3-1) 4.29% | outcome (NIH3T3 [1]) | outcome (HACAT) inactive [at 9.27 µM] | outcome (HEK293T [2]) inactive [at 9.27 µM] | outcome (NIH3T3 [3]) inactive [at 9.27 µM] | activity change, negative = cytotoxicity (C33A) 4.08% [at 11.6 µM] | activity change, negative = cytotoxicity (CAOV3) -2.97% [at 11.6 µM] | activity change, negative = cytotoxicity (CASKI) 10% [at 11.6 µM] | activity change, negative = cytotoxicity (Es-2) -0.759% [at 11.6 µM] | activity change, negative = cytotoxicity (HeLa) -8.01% [at 11.6 µM] | activity change, negative = cytotoxicity (Hek293T [4]) 0.502% [at 11.6 µM] | activity change, negative = cytotoxicity (JEG-3) 2.4% [at 11.6 µM] | activity change, negative = cytotoxicity (OV90) 8.76% [at 11.6 µM] | activity change, negative = cytotoxicity (PA-1) -0.866% [at 11.6 µM]

CNC(=O)O[C@H]1COc2ccc(N3CCN(C4COC4)CC3)cc2[C@@H]1NC(=O)c1ccc(F)cc1
inactive: outcome (KB-3-1) | outcome (NIH3T3 [1]) | outcome (HACAT) | Potency (HEK293T [2]) | outcome (NIH3T3 [3]) | Potency (C33A) | Potency (CAOV3) | Potency (CASKI) | Potency (Es-2) | Potency (HeLa) | Potency (Hek293T [4]) | Potency (JEG-3) | Potency (OV90) | Potency (PA-1)

COc1ccc(C(=O)O[C@H]2CC(C)=CC[C@@]3(C)[C@@H](OC(C)=O)C[C@@](O)(C(C)C)[C@H]23)cc1
inactive: max response (KB-3-1) 7.38% | outcome (NIH3T3 [1]) | outcome (HACAT) inactive [at 17.4 µM] | Potency (HEK293T [2]) | outcome (NIH3T3 [3]) inactive [at 17.4 µM] | Potency (C33A) | Potency (CAOV3) | Potency (CASKI) | Potency (Es-2) | Potency (HeLa) | Potency (Hek293T [4]) | Potency (JEG-3) | Potency (OV90) | Potency (PA-1)

O=C(O)C[C@H]1CCC(=O)[C@@H]1C/C=C\CCOC1OC(CO)C(O)C(O)C1O (stereo partly drawn)
inactive: max response (KB-3-1) 1.25% | outcome (NIH3T3 [1]) | outcome (HACAT) | Potency (HEK293T [2]) | outcome (NIH3T3 [3]) | Potency (C33A) | Potency (CAOV3) | Potency (CASKI) | Potency (Es-2) | Potency (HeLa) | Potency (Hek293T [4]) | Potency (JEG-3) | Potency (OV90) | Potency (PA-1)

C=C[C@H]1[C@H](O[C@@H]2O[C@H](CO)[C@@H](O)[C@H](O)[C@H]2O)OC=C2C(=O)OCC[C@]21O
inactive: max response (KB-3-1) 0.223% | outcome (NIH3T3 [1]) | outcome (HACAT) | Potency (HEK293T [2]) | outcome (NIH3T3 [3]) | Potency (C33A) | Potency (CAOV3) | Potency (CASKI) | Potency (Es-2) | Potency (HeLa) | Potency (Hek293T [4]) | Potency (JEG-3) | Potency (OV90) | Potency (PA-1)

CCC[C@@H]1C[C@@H](C(=O)N[C@@H]([C@H]2O[C@H](SC)[C@H](O)[C@@H](O)[C@@H]2O)[C@@H](C)O)N(C)C1
inactive: outcome (KB-3-1) | outcome (NIH3T3 [1]) | outcome (HACAT) | Potency (HEK293T [2]) | outcome (NIH3T3 [3]) | Potency (C33A) | Potency (CAOV3) | Potency (CASKI) | Potency (Es-2) | Potency (HeLa) | Potency (Hek293T [4]) | Potency (JEG-3) | Potency (OV90) | Potency (PA-1)
